Source: the supplement of paper PMC6555819

Key:
Assay in all cases: PBM binding z-score (relative to random genomic background probes); higher = stronger binding; sequences stand for … in GC…GCGATTGACAGCGTAGAATGAAGG
[1] = test system: FXR:RXRa (NR concentration 270 nM, RXRa partner concentration 90 nM)
In short: (§1)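 For binding z-scores, the reference was random background probes on custom Agilent 4×180K protein-binding microarrays. These arrays were incubated 1 h with ligand-free nuclear receptor dimers in PBS pH 7.4, 2% milk, 0.02% Triton X-100, 1 mM DTT, 0.2 mg/mL BSA and 0.4 mg/ml salmon testes DNA. Fluorescence was scanned after antibody detection of each partner (one per run) and regression-normalized.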

[2] = test system: LXRa:RXRa (NR concentration 270 nM, RXRa partner concentration 90 nM)
In short: as §1

[3] = test system: LXRa homodimer (NR concentration 270 nM)
In short: as §1

[4] = test system: LXRb:RXRa (NR concentration 270 nM, RXRa partner concentration 90 nM)
In short: as §1

[5] = test system: LXRb homodimer (NR concentration 270 nM)
In short: as §1

[6] = test system: PPARa:RXRa (NR concentration 270 nM, RXRa partner concentration 90 nM)
In short: as §1

[7] = test system: PPARg:RXRa (NR concentration 180 nM, RXRa partner concentration 90 nM)
In short: as §1

[8] = test system: PPARg:RXRa 270nM:90nM, anti-RXR (NR concentration 270 nM, RXRa partner concentration 90 nM)
In short: as §1

[9] = test system: PPARg:RXRa 30nM:10nM, anti-RXR (NR concentration 30 nM, RXRa partner concentration 10 nM)
In short: as §1

[10] = test system: PPARg:RXRa 90nM:30nM, anti-RXR (NR concentration 90 nM, RXRa partner concentration 30 nM)
In short: as §1

[11] = test system: PPARg:RXRa DBDmut IVT, anti-RXR (DBD mutation: RXRa K156A/R161A, NR concentration 270 nM, RXRa partner concentration 90 nM)
In short: as §1

[12] = test system: PPARg:RXRa IVT, anti-PPARg (NR concentration 270 nM, RXRa partner concentration 90 nM)
In short: as §1

[13] = test system: PPARg DBDmut:RXRa IVT, anti-PPARg (DBD mutation: PPARg1 K132A/R137A, NR concentration 270 nM, RXRa partner concentration 90 nM)
In short: as §1

[14] = test system: PPARg DBDmut IVT, anti-PPARg (DBD mutation: PPARg1 K132A/R137A, NR concentration 270 nM)
In short: as §1

[15] = test system: PPARg homodimer (NR concentration 180 nM)
In short: as §1

[16] = test system: PXR:RXRa (NR concentration 270 nM, RXRa partner concentration 90 nM)
In short: as §1

[17] = test system: PXR homodimer (NR concentration 270 nM)
In short: as §1

[18] = test system: RARa:RXR (NR concentration 270 nM, RXRa partner concentration 90 nM)
In short: as §1

[19] = test system: RARa homodimer (NR concentration 270 nM)
In short: as §1

[20] = test system: RARb:RXRa (NR concentration 270 nM, RXRa partner concentration 90 nM)
In short: as §1

Sequence | PBM binding z-score [1] | PBM binding z-score [2] | PBM binding z-score [3] | PBM binding z-score [4] | PBM binding z-score [5] | PBM binding z-score [6] | PBM binding z-score [7] | PBM binding z-score [8] | PBM binding z-score [9] | PBM binding z-score [10] | PBM binding z-score [11] | PBM binding z-score [12] | PBM binding z-score [13] | PBM binding z-score [14] | PBM binding z-score [15] | PBM binding z-score [16] | PBM binding z-score [17] | PBM binding z-score [18] | PBM binding z-score [19] | PBM binding z-score [20]
CGTCAAATTTCAAGGTAACGTAACAGAAAGCAGC | 0.0505 | -0.0464 | 0.101 | 0.163 | -0.042 | 0.466 | 0.489 | -0.149 | 0.0887 | -0.0536 | -0.147 | 0.739 | 1.23 | 0.951 | 0.422 | 0.33 | -0.166 | 0.634 | 0.311 | 0.427
AGAATGAGGTTATAAGTAGATCAGGGAAGAAAGT | 1.94 | 1.59 | 0.0372 | 1.73 | 0.269 | 2.96 | 2.67 | 2.94 | 1.34 | 2.45 | 3.03 | 2.5 | 0.674 | 0.782 | 1.83 | 1.47 | 0.923 | 1.88 | 0.571 | 1.25
CCTACTGGGCCAAAAACGTCATTGATGCCGATAA | -0.178 | -0.282 | -0.294 | -0.357 | -0.478 | 0.119 | 0.525 | 1.02 | -0.141 | 0.509 | 2.89 | 2.22 | -0.472 | -0.737 | 0.2 | -0.35 | -0.449 | -0.17 | -0.624 | -0.163
TCTATTAGTTGATTAGCGCAACCGAAACAGCGGA | 0.828 | 0.894 | 0.314 | 0.663 | 0.632 | 0.774 | 0.0474 | 2.11 | 3.89 | 2.97 | 2.41 | 0.138 | 0.332 | 0.505 | 1.14 | 0.438 | 0.358 | 0.258 | 1.03 | 0.252
CCTACTGGGCGAAAGGTCATTGATTCCAATGCTC | 4.47 | 4.72 | 3.02 | 4.35 | 0.417 | 5.92 | 11 | 9.6 | 9.1 | 11.6 | 3.27 | 5.79 | -0.635 | -0.595 | 2.89 | 4.98 | 2.08 | 5.57 | 0.869 | 4.28
CCGACTGGGGCATAAAGGTTACCATACCATCCGG | 0.385 | 0.747 | -0.0869 | 0.923 | -0.959 | 2.47 | 3.04 | 3.77 | 2.08 | 3.81 | 1.89 | 3.25 | -0.548 | -1.23 | 1.42 | 1.3 | -0.303 | 1.83 | 0.301 | 1.89
